The text below walks through data of PubChem BioAssay (NCI).

The structures appear in SMILES notation. About 83,000 compounds went through this panel and 20% of them were active in at least one assay; those are over-represented in the sample as a whole.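 Interpretation: 100, growth as untreated; towards 0, rising growth inhibition; 0, no net growth; 0 to -100, cell death. Compounds scoring below 10 were considered active.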 Unmarked numbers belong to inactive results. Calls of active or inactive are those of the source.

Some test systems named below: SR leukemia; RPMI-8226 leukemia; OVCAR-8 ovarian; OVCAR-5 ovarian; OVCAR-4 ovarian; SK-OV-3 ovarian; IGROV1 ovarian; OVCAR-3 ovarian; HS 578T breast; NCI/ADR-RES ovarian; T-47D breast; BT-549 breast; MDA-MB-435 melanoma; SW-620 colon; MCF7 breast; HCT-116 colon; HCC-2998 colon; KM12 colon.
Common to all, as to test: NCI-60 one-dose screen, 48 h (100 = growth as untreated, 0 = no growth, -100 = all killed)
What all share (conditions): 10 µM unless noted

In the case of `Cc1ccc2nc(-c3ccc(C(=O)N/N=C/c4ccc([N+](=O)[O-])cc4)cc3)[nH]c2c1`, the growth in the assay with SR leukemia is 92%; with RPMI-8226 leukemia, 95.6%; with OVCAR-8 ovarian it was 105%; with OVCAR-5 ovarian, 96.5%; with OVCAR-4 ovarian, 107%; in the assay with SK-OV-3 ovarian it was 109%. For the same molecule, the growth in the assay on IGROV1 ovarian was 91.3%; with OVCAR-3 ovarian, 115%; with HS 578T breast, 105%; with NCI/ADR-RES ovarian, 106%; with T-47D breast, 91.1%; with BT-549 breast, 106%. In addition, the growth in the assay with MDA-MB-435 melanoma was 102%; in the assay with SW-620 colon it was 106%; in the assay on MCF7 breast, 88.3%; with HCT-116 colon, 103%; in the assay on HCC-2998 colon, 105%; in the assay with KM12 colon, 97.6%.
Turning to `CC1=C(Cl)C(=O)c2cc(C)ccc2C1=O`, the growth in the assay with SR leukemia is 89.3%; in the assay with RPMI-8226 leukemia, 99.6%; in the assay on OVCAR-8 ovarian it was 92.4%; in the assay on OVCAR-5 ovarian, 107%; in the assay on OVCAR-4 ovarian it was 103%; in the assay with SK-OV-3 ovarian, 105%. The growth was 103% in the assay on IGROV1 ovarian; 105% in the assay with OVCAR-3 ovarian; 104% in the assay with HS 578T breast; 105% with NCI/ADR-RES ovarian; 96.9% in the assay with T-47D breast; 97.9% in the assay on BT-549 breast. Moreover, the growth in the assay on MDA-MB-435 melanoma was 105%; in the assay on SW-620 colon, 105%; in the assay on MCF7 breast, 91.2%; with HCT-116 colon it was 106%; with HCC-2998 colon, 104%; with KM12 colon it was 102%.
For `COC(=O)c1sccc1-c1cc(O)c(C(=O)Nc2ccccc2)s1`, the growth in the assay with SR leukemia is 92.8%; in the assay on RPMI-8226 leukemia it was 93.4%; with OVCAR-8 ovarian it was 101%; with OVCAR-5 ovarian it was 117%; in the assay on OVCAR-4 ovarian, 89.7%; in the assay on SK-OV-3 ovarian it was 78.3%. The growth in the assay on IGROV1 ovarian was 95%; with OVCAR-3 ovarian, 96.2%; in the assay with HS 578T breast it was 103%; in the assay with NCI/ADR-RES ovarian it was 93.2%; in the assay on T-47D breast it was 67.5%; in the assay with BT-549 breast, 116%. In addition, the growth with MDA-MB-435 melanoma was 102%; in the assay with SW-620 colon, 109%; with MCF7 breast, 82%; in the assay on HCT-116 colon, 94.6%; in the assay on HCC-2998 colon, 109%; with KM12 colon, 87%.
Turning to `CCOC(=O)c1cnn(CC(C)O)c1NC(=O)NCc1cccc(F)c1` (centres undefined), the growth was 92.1% in the assay with SR leukemia; 90.3% in the assay with RPMI-8226 leukemia; 106% in the assay on OVCAR-8 ovarian; 107% in the assay on OVCAR-5 ovarian; 122% in the assay with OVCAR-4 ovarian; 101% with SK-OV-3 ovarian. The growth in the assay on IGROV1 ovarian was 95.5%; in the assay with OVCAR-3 ovarian, 107%; in the assay with HS 578T breast, 103%; in the assay with NCI/ADR-RES ovarian, 96.9%; with T-47D breast, 100%; in the assay with BT-549 breast, 101%. The growth with MDA-MB-435 melanoma was 107%; in the assay with SW-620 colon, 102%; in the assay on MCF7 breast, 104%; with HCT-116 colon, 84%; in the assay with HCC-2998 colon, 94.9%; in the assay on KM12 colon, 106%.
With `Cc1ccc2c(c1)=C/C(=C\c1cc(-c3ccccc3)[nH]c1O)C(=O)N=2`, the growth was 14.1% with SR leukemia; 33.8% in the assay on RPMI-8226 leukemia; 50.6% in the assay on OVCAR-8 ovarian; 78.9% in the assay on OVCAR-5 ovarian; 59.7% with OVCAR-4 ovarian; 65.7% in the assay on SK-OV-3 ovarian. The growth is 40.7% with IGROV1 ovarian; 16.1% in the assay with OVCAR-3 ovarian; 41.9% in the assay on HS 578T breast; 43.7% in the assay on NCI/ADR-RES ovarian; 40.2% with T-47D breast; 29.9% in the assay on BT-549 breast. In addition, the growth is -1.51% (active) with MDA-MB-435 melanoma; 32.8% in the assay on SW-620 colon; 21.5% in the assay with MCF7 breast; 17.6% with HCT-116 colon; 56.6% in the assay with HCC-2998 colon; 28.3% in the assay with KM12 colon.
Consider `CCN(CCNc1ccc(C)c2sc3cc(Cl)ccc3c(=O)c12)CC(C)(C)O`, for which the growth with SR leukemia was 49.6%; in the assay on RPMI-8226 leukemia, 49.4%; with OVCAR-8 ovarian, 85.5%; in the assay on OVCAR-5 ovarian it was 70.2%; in the assay with OVCAR-4 ovarian, 72.8%; in the assay on SK-OV-3 ovarian it was 45.1%. The growth is 50.7% in the assay with IGROV1 ovarian; 91.7% in the assay with OVCAR-3 ovarian; 79.3% in the assay with HS 578T breast; 74.6% in the assay on NCI/ADR-RES ovarian; 69.5% in the assay on T-47D breast; 84.9% in the assay with BT-549 breast. Moreover, the growth was 35.2% with MDA-MB-435 melanoma; 82.2% with SW-620 colon; 58.5% in the assay on MCF7 breast; 50.6% in the assay with HCT-116 colon; 39.6% in the assay with HCC-2998 colon; 40.5% in the assay with KM12 colon.
Turning to `O=S(=O)(NCCNc1nccc(-c2c(-c3ccc(F)c(O)c3)nc3sccn23)n1)c1ccc(Cl)cc1`, the growth in the assay with SR leukemia was 9.79% (active); in the assay on RPMI-8226 leukemia, -11.1% (active); in the assay on OVCAR-8 ovarian, 22.3%; with OVCAR-5 ovarian it was 93.1%; with OVCAR-4 ovarian, 32.5%; in the assay with SK-OV-3 ovarian, 39.3%. The growth in the assay with IGROV1 ovarian was 30.3%; with OVCAR-3 ovarian, 45.4%; in the assay with HS 578T breast it was 31.4%; in the assay on NCI/ADR-RES ovarian, 28.5%; in the assay on T-47D breast it was 2.76% (active); in the assay with BT-549 breast, 29.9%. Further, the growth in the assay on MDA-MB-435 melanoma was 3.65% (active); in the assay on SW-620 colon, 52.3%; in the assay with MCF7 breast, 13.5%; in the assay with HCT-116 colon, 16.7%; in the assay with HCC-2998 colon, 59.6%; in the assay on KM12 colon it was 12.6%.
In the case of `COc1ccc(/C=C(\C(=O)NCc2cccnc2)S(=O)(=O)c2ccccc2)cc1OC`, the growth in the assay on SR leukemia is 17.4%; in the assay with RPMI-8226 leukemia, 18%; in the assay on OVCAR-8 ovarian, 28.3%; in the assay on OVCAR-5 ovarian, 45%; in the assay on OVCAR-4 ovarian it was 42.1%; in the assay with SK-OV-3 ovarian it was 81.1%. The growth in the assay with IGROV1 ovarian is 19.7%; in the assay with OVCAR-3 ovarian, 19.7%; in the assay with HS 578T breast, 59.3%; in the assay with NCI/ADR-RES ovarian, 83%; in the assay with T-47D breast, 12.1%; with BT-549 breast, 35.5%. Also, the growth in the assay with MDA-MB-435 melanoma is -8.51% (active); in the assay on SW-620 colon, 11.9%; in the assay with MCF7 breast, 12.9%; with HCT-116 colon, 15%; with HCC-2998 colon it was 96.6%; with KM12 colon it was 52.8%.
